BJeLR lethal – kills HRASV12-expressing BJeLR cells; hit rate 0.17% among 300,000; BJeLR (HRASV12) viability, CellTiter-Glo ATP luminescence, 48 h; inhibition, % (test concentration not listed); in the data active = inhibition above about 50%
Mtb FBA inh – Mtb fructose-bisphosphate aldolase inhibition; purified M. tuberculosis FBA, fluorescence read-out; inhibition, % at 1 µM; hit rate 2.3% among 360,000;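 also: 0% = vehicle and 100% = reference inhibitor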
PrPC TRFRET – cell surface PrPC inhibition, primary TR-FRET screen | P04156 | TR-FRET read-out | inhibition, % at 13.8 µM | hit rate 0.43% among 370,000; in the data active = inhibition above about 24%; also: 0% = median of the test wells and 100% = reference compound wells
RecA intein inh – inhibitors of M. tuberculosis RecA intein splicing | P9WHJ3 | cell-free RecA intein splicing, fluorescence | inhibition, % (no concentration beside the values) | hit rate 0.75% among 290,000 | AID 2221; in the data active = inhibition above about 30%;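 also: 0% = vehicle wells and 100% = reference inhibitor control wells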
Target sequence (P9WHJ3 whole entry, looked up): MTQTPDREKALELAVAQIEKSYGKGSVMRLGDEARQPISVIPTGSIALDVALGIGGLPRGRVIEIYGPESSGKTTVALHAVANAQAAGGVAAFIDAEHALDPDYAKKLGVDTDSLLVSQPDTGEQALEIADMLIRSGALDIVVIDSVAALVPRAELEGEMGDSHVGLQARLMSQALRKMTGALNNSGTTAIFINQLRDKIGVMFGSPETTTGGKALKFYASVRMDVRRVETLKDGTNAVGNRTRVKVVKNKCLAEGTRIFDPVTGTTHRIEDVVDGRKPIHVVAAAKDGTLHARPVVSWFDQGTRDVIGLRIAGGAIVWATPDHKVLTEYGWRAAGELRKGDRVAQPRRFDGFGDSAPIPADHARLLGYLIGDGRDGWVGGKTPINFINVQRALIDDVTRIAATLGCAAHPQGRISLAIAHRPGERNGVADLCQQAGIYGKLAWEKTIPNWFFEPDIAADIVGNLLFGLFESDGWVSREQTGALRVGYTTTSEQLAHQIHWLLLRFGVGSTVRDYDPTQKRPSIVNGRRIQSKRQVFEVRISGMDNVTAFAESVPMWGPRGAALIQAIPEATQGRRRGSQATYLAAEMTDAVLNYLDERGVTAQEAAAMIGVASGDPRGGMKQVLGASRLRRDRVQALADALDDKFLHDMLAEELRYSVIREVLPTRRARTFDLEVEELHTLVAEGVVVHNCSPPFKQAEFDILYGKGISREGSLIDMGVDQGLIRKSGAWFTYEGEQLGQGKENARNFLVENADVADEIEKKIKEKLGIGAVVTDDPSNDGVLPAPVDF
GDH-TPI counter-1 – inhibits GDH-TPI coupling enzymes, artifact for Mtb FBA screen; GDH-TPI coupled enzyme counterscreen, NADH absorbance; inhibition, % at 4.8 µM; hit rate 1.2% among 360,000; in the data active = inhibition above about 30%;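 also: 0% = DMSO wells and 100% = wells lacking the enzyme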
Mtb FBA confirm – Mtb FBA inhibition, confirmed; shares compounds with Mtb FBA inh; purified M. tuberculosis FBA, fluorescence read-out; inhibition, % at 1 µM; hit rate 78% among 5,600; AID 651616;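 also: 0% = vehicle wells and 100% = reference inhibitor wells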
GDH-TPI counter-2 – GDH-TPI inhibition counter-screen for FBA inhibitors. shares compounds with Mtb FBA inh. GDH-TPI coupled enzyme counterscreen, fluorescence. inhibition, % at 1 µM. hit rate 81% among 5,600; in the data active = inhibition above about 10%
An asterisk follows results filed as active; · = not tested or not shown; + = active, no number. Rows were chosen to be rich in hits. Some 4.2% of all compounds tested hit in one or more screens of this group. Rule as the data show it, unless noted: active = inhibition above about 27%; inactive = the rest.

SMILES	BJeLR lethal	Mtb FBA inh	PrPC TRFRET	RecA intein inh	GDH-TPI counter-1	Mtb FBA confirm	GDH-TPI counter-2
CN(C)c1ccc(-c2ccnc3c2CC(C)(C(=O)NCc2ccccc2)O3)cc1 (stereo unspecified)	·	49*	14	·	15	-5	-4
CN(Cc1ccccc1F)C(=O)Cn1c(-c2cncs2)nc2ccccc21	·	·	-6	·	·	·	·
COc1ccc(NC(=O)c2cc3c(C)nn(-c4ccccc4)c3s2)cc1	·	·	14	·	·	·	·
Cc1ccc2nc(Cl)cc(=O)n2c1	·	45*	-10	·	26	130*	88*
O=C(Nc1cccc2ccccc12)N1Cc2ccccc2-n2nncc2C1	·	30*	3	·	7	133*	91*
Cc1ccn2cc(-c3cccc(S(=O)(=O)N4CCCCC4)c3)nc2c1	4	4	4	2	-2	·	·
C=C1C(=O)O[C@@H]2[C@H]3O[C@]3(C)CC/C=C(\C)CC[C@@H]12	·	3	5	·	-1	·	·
Cc1nc2ccc(S(=O)(=O)NCC(=O)N(C)Cc3ccccc3F)cc2s1	·	·	0	·	·	·	·
CN(CC(=O)Nc1c(Cl)cccc1Cl)C(=O)c1cc(-c2cccs2)nn1-c1ccccc1	11	-2	23	11	-5	·	·
Nc1nc2nccc(-c3cccnc3)n2n1	0	64*	9	2	19	-8	-5
Cc1[nH]nc2c1C(c1ccc(F)cc1)C(C#N)=C(N)O2 (stereo unspecified)	4	5	2	·	-5	·	·
CN(Cc1ccccc1)S(=O)(=O)c1cccc(C(=O)OCc2ccc(C(F)(F)F)cc2)c1	·	·	3	·	·	·	·
COC(=O)c1cc(C(c2ccccc2O)C2CCC(C)(C)O2)n2ccccc12 (stereo unspecified)	·	·	-4	·	·	·	·
COC(=O)C1CCN(C(=O)COC(=O)c2cc(-c3ccccc3)nc3ccc(OC)cc23)CC1	·	83*	·	·	22	58*	51*
CSCC[C@H](NC(=O)COc1ccc(Cl)cc1)C(=O)N1CCC2(CC1)NCCc1[nH]cnc12	-1	59*	0	-1	1	120*	111*
CC(C)N(C(=O)[C@H]1C[C@H](CC(=O)NC(C)(C)C)C(=O)N2CCc3c([nH]c4cc(-c5ccco5)ccc34)[C@]12C)C(C)C	·	21	3	·	-8	·	·
COc1cccc(CNC(=S)Nc2ccc3c(c2)c(=O)n(C)n3Cc2ccccc2)c1	·	56*	4	·	6	68*	44*
Cc1cc(=O)oc2c(C)c(OCC(=O)N(C)C)ccc12	-1	37*	7	·	20	46*	40*
COc1ccc2c(CN3CCCCCCC3)cc(=O)oc2c1	·	82*	-7	·	·	1	0
Cc1c(OCC(=O)N[C@@H](Cc2ccccc2)C(=O)O)ccc2c1oc(=O)c1ccccc12	8	52*	1	7	12	+	+
CC(=O)/C(N=Nc1ccc(C(=O)O)cc1)=C(\C)O	6	-5	-8	4	15	·	·
COC(=O)C1=CN(Cc2cccs2)C=C(C(=O)OC)C1c1cccc(O)c1	-1	85*	-2	-203	2	94*	82*
CC(C(=O)Nc1ccc(C#N)cc1)N(C)Cc1cccs1 (stereo unspecified)	6	77*	-1	1	-4	50*	40*
O=C1Nc2c(Cl)cc(Cl)cc2C12Nc1ccccc1S2 (stereo unspecified)	·	·	-4	·	·	·	·
O=c1nc(-c2ccccc2)n(-c2ccccc2)[nH]1	-3	39*	0	1	-4	157*	129*
SMILES	BJeLR lethal	Mtb FBA inh	PrPC TRFRET	RecA intein inh	GDH-TPI counter-1	Mtb FBA confirm	GDH-TPI counter-2
Cc1ccc2nc(-c3ccco3)c(Cc3cccc(F)c3)n2c1	·	31*	6	·	·	+	138*
C=C(C)Cn1c(N2CCCC2)nc2c1c(=O)n(C)c(=O)n2C	-5	33*	-4	1	3	157*	109*
O=C(OCCCCSc1nnc(-c2cccc3ccccc23)o1)c1ccc(F)cc1	·	·	-6	·	·	·	·
O=C(NC1CCS(=O)(=O)C1)c1ccc(-c2ccc(Br)cc2)o1 (stereo unspecified)	4	42*	-5	1	2	25	17*
CCCc1cc(NCCCN2CCOCC2)n2c(nc3ccccc32)c1C#N	0	101*	-10	-101	4	54*	41*
Cc1cccc(-c2nc(C#N)c(NCC3CCCO3)o2)c1 (stereo unspecified)	10	34*	-1	-3	-8	109*	88*
COCCn1cc(C(=O)N2CCC3(CC2)OCCO3)c2c3ccccc3n(C)c2c1=O	4	37*	1	·	13	144*	120*
NS(=O)(=O)c1ccc(CCNC(=O)c2cc(-c3cccs3)nc3ccccc23)cc1	11	99*	-5	1	10	+	+
c1ccc(N2CCN(Cc3ccnc4ccccc34)CC2)cc1	30	10	7	4	9	·	·
COc1ccccc1-c1nc(C(N)=O)c2[nH]c(=O)n(-c3cccc(C)c3)c2n1	-3	48*	-1	0	29	+	195*
O=C(NC1CC[C@@]23CCCN2C(=O)CCC[C@H]3C1)c1ccccc1 (stereo partly specified)	·	·	6	·	·	·	·
COc1ccccc1CCn1cnc(-c2cccc(F)c2)c1CC(C)C	·	·	8	·	·	·	·
CCOCCCNCc1ccc(OC)cc1	7	1	-8	2	10	·	·
CCOc1ccc2[nH]c3c(NCCN(CC)CC)ncnc3c2c1	9	21	-13	1	7	·	·
Cc1ccc2nc(-c3ccc(NC(=O)COC(=O)c4ccco4)cc3)sc2c1	7	10	10	0	21	·	·
CC(=C/c1ccccc1)/C=N/NC(=O)c1nnn(-c2nonc2N)c1CN1CCC(C)CC1	17	-1	-2	-3	4	·	·
CC(C)c1cc(=O)oc2c3c4c(cc12)CCCN4CCC3	-6	39*	-21	-66	3	98*	86*
COc1cc(OC)cc(-c2c(C#Cc3ccsc3)c3cc(Br)ccc3n2C)c1	·	13	-7	·	9	·	·
CC(=O)Nc1ccc(S(=O)(=O)Nc2nc3ccccc3nc2Nc2cccc(O)c2)cc1	4	75*	4	0	25	72*	58*
O=C(Nc1ccc2oc(-c3cccnc3)nc2c1)c1ccc([N+](=O)[O-])o1	3	1	9	-2	-1	·	·

Screening data as filed in PubChem.
